Sampled rows, rich in hits. Any-hit rate of the full collection: about 4.6%.
CF NFkB block: cystic fibrosis NF-kB activation inhibition. KKLEB NF-kB-GFP reporter, PAF-induced, GFP fluorescence overnight. inhibition, % at 5 µM. 0.86% of 360,000 active. AID 588850;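 active means at least 50% inhibition at 5 µM, scaled per plate between neutral and stimulator controls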;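 further: PAF is a Pseudomonas aeruginosa culture filtrate used as stimulus; plate controls were PAF-stimulated DMSO wells for no effect and unstimulated DMSO wells for full effect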
HIF-2a inh: inhibitors of HIF-2a; 0.72% of 360,000 active; inhibition, % at 18.8 µM; 786-0 RCC cells HIF-2a reporter, luciferase luminescence, overnight;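 active means inhibition of the luminescence signal of 40% or more relative to plate controls, in a single-dose primary screen at 18.75 µM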
Mdm2 MdmX PPI: human Mdm2/MdmX binding inhibition | O15151+Q00987 | SaOS-2 split-luciferase Mdm2/MdmX complementation, luminescence | inhibition, % at 8 µM | 3% of 330,000 active | AID 485346;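 active means inhibition of at least 50% at 8 µM in the primary screen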
ABHD5-PLIN5 inh: ABHD5-PLIN5 protein interaction inhibition; Split G. princeps luciferase complementation, luminescence, 4 h; 0.78% of 360,000 active; AID 602281; inhibition, % at 4 µM; Q00G26+Q8WTS1;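 active means inhibition above the mean inhibition across every tested compound plus 3 SD, cut at about 22% in these data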;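 further: 0% = DMSO only wells and the 100% control is not disclosed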
Target sequence (Q00G26 whole entry, looked up): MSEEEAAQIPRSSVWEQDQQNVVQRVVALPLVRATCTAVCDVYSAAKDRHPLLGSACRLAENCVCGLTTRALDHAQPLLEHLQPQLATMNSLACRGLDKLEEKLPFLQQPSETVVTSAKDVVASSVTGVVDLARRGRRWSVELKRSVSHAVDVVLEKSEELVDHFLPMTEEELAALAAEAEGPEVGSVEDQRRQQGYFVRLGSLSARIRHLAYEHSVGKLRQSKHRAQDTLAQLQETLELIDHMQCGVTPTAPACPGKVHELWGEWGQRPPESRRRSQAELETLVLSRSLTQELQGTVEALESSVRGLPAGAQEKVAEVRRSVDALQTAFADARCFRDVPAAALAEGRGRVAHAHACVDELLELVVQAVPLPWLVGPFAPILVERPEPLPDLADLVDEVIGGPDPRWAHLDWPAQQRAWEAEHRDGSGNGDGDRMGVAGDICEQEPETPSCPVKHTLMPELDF
Target sequence (Q8WTS1 whole entry, looked up): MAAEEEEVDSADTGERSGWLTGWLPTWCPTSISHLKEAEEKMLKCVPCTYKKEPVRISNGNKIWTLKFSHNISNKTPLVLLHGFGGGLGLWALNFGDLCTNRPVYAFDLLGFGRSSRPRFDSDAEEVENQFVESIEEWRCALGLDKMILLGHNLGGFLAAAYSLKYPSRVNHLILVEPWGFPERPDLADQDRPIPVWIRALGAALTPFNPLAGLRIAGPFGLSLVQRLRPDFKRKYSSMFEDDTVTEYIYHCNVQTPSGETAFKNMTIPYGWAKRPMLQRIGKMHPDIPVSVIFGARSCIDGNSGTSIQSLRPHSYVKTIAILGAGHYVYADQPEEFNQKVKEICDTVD
Peg3 prom inh: Peg3 promoter activity inhibition; HeLa PEG-Prom luciferase reporter, luminescence, overnight; 1.7% of 360,000 active; inhibition, % at 20 µM;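 active means inhibition of at least 50% at 20 µM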
KKLEB tox: reduces viability of KKLEB cystic fibrosis airway cells | KKLEB CF airway cells viability, ATPlite luminescence, overnight; active compounds read low; cells stimulated with P. aeruginosa culture filtrate | AID 602141 | 0.36% of 360,000 active | activity change (cytotoxicity), % at 5 µM;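 active means corrected activity change at or below -50% at 5 µM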
Numbers without * were called inactive.

Screening CN(C)S(=O)(=O)c1cccc(-c2nn(-c3ccccc3)cc2/C=C2\SC(=S)NC2=O)c1 returned CF NFkB block 53.3*, HIF-2a inh 0.0, ABHD5-PLIN5 inh 4.5, Peg3 prom inh 59.9* and KKLEB tox -16.8.
COc1ccc(-c2oc3ccc(N4CCOCC4)cc3c2C#CCO)cc1 was read as CF NFkB block -18.5, HIF-2a inh -17.9, Mdm2 MdmX PPI 8.9, ABHD5-PLIN5 inh -1.7, Peg3 prom inh 82.9* and KKLEB tox 4.3.
CCc1ccc(CNC(=O)C2CCCN(c3nnc(C)c4c(C)n(-c5ccccc5)nc34)C2)cc1 (stereo not drawn) was read as CF NFkB block 4.1, HIF-2a inh 2.6, Mdm2 MdmX PPI 43.9, ABHD5-PLIN5 inh -2.3, Peg3 prom inh -40.7 and KKLEB tox -11.9.
For Oc1cc2c(cc1O)C(c1ccccc1)CNCC2 (stereo not drawn) the results were CF NFkB block 18.9, HIF-2a inh 9.9, Mdm2 MdmX PPI 4.3, ABHD5-PLIN5 inh -10.4, Peg3 prom inh -17.3 and KKLEB tox -58.5*.
Screening N=C(N)SCc1cn(-c2ccccc2)nc1-c1ccc(Br)cc1 returned CF NFkB block 16.5, HIF-2a inh -23.4, ABHD5-PLIN5 inh 12.0, Peg3 prom inh 108.2* and KKLEB tox -5.3.
For O=C1Nc2ccccc2/C1=C/c1cnc(-c2ccccc2)[nH]1 the results were CF NFkB block 15.2, HIF-2a inh -191.2, Mdm2 MdmX PPI -25.6, ABHD5-PLIN5 inh 2.4, Peg3 prom inh -97.7 and KKLEB tox -24.0.
O=C(CSc1n[nH]c(=O)n1C1CC1)Nc1cc(Cl)ccc1Oc1ccccc1 was read as CF NFkB block -2.8, HIF-2a inh 12.7, Mdm2 MdmX PPI 34.1, ABHD5-PLIN5 inh 2.1, Peg3 prom inh 50.1* and KKLEB tox -10.0.
For C=CCOc1ccc(Cl)cc1-c1noc(-c2csc([C@H]3C[C@H](O)[C@@H](CO)O3)n2)n1 the results were CF NFkB block 3.2, HIF-2a inh -124.5, ABHD5-PLIN5 inh 5.8, Peg3 prom inh -74.7 and KKLEB tox -6.1.
`O=c1c2cc(C(F)(F)F)ccc2sn1-c1ccccc1` gave CF NFkB block 50.8*, HIF-2a inh -241.7, ABHD5-PLIN5 inh -16.3, Peg3 prom inh -82.7 and KKLEB tox -9.9.
For COc1ccc2[nH]c(=O)c(CN(CC3CCCO3)C(=O)Nc3ccc(F)cc3)cc2c1 (stereo not drawn) the results were CF NFkB block -0.3, HIF-2a inh 15.9, ABHD5-PLIN5 inh 2.9, Peg3 prom inh 76.7* and KKLEB tox -7.1.
For COc1cc(/C=C2\SC(=N)N(c3ccc(F)cc3)C2=O)ccc1O the results were CF NFkB block 61.8*, HIF-2a inh 18.8, Mdm2 MdmX PPI 42.8, ABHD5-PLIN5 inh 5.0, Peg3 prom inh 41.9 and KKLEB tox -40.0.
For COc1ccc(/C=C/C(=O)NCC(=O)N=Nc2c(O)[nH]c3ccc([N+](=O)[O-])cc23)cc1 the results were CF NFkB block 78.4*, HIF-2a inh 4.0, Mdm2 MdmX PPI 11.8, ABHD5-PLIN5 inh -0.8, Peg3 prom inh 42.0 and KKLEB tox -44.9.
For CC(C)(C)OC(=O)N1CCC(NC(=O)c2[nH]cnc2C(=O)Nc2ccccc2)CC1 the results were CF NFkB block 10.9, HIF-2a inh 19.4, Mdm2 MdmX PPI -12.3, ABHD5-PLIN5 inh 1.1, Peg3 prom inh 52.0* and KKLEB tox -7.5.
Screening CCn1c(SCC(=O)N(C)CCC#N)nc2cc(S(=O)(=O)N3CCOCC3)ccc21 returned CF NFkB block 14.8, HIF-2a inh 1.5, Mdm2 MdmX PPI 17.6, ABHD5-PLIN5 inh 22.7*, Peg3 prom inh 14.8 and KKLEB tox -8.4.
COc1cccc(NC(=O)CN(C)C(=O)C(CCSC)NC(=O)c2ccco2)c1 (stereo not drawn) was read as CF NFkB block 14.7, HIF-2a inh 9.6, Mdm2 MdmX PPI -30.4, ABHD5-PLIN5 inh -6.0, Peg3 prom inh -8.5 and KKLEB tox 7.7.
`COCc1c(C(=O)N2CCN(CCOc3ccccc3)CC2)oc2ccccc12` gave CF NFkB block -3.5, HIF-2a inh -1.2, Mdm2 MdmX PPI 25.3, ABHD5-PLIN5 inh 2.6, Peg3 prom inh 14.1 and KKLEB tox 2.9.
Screening C#CCOCCOCCOCCNc1nc(N2CCN(C(=O)CCCCCCCCCCNC(=O)Cn3cc(CCCCCN)nn3)CC2)nc(N2CCN(C(=O)CCCCCCCCCCNC(=O)[C@@H](CCC(=O)O)n3cc(CCCCCN)nn3)CC2)n1 returned CF NFkB block -7.0, HIF-2a inh -12.2, Mdm2 MdmX PPI 9.8, ABHD5-PLIN5 inh 22.0, Peg3 prom inh -42.0 and KKLEB tox -1.7.
Screening Cc1nn(C)cc1S(=O)(=O)N1CCN(c2ccccc2F)CC1 returned CF NFkB block 14.3, HIF-2a inh 10.9, Mdm2 MdmX PPI 9.1, ABHD5-PLIN5 inh 4.1, Peg3 prom inh 14.2 and KKLEB tox -6.4.
`Cc1cc2nc(-c3ccc(SCC(=O)Nc4ccc5c(c4)OCCO5)nc3)[nH]c2cc1C` gave CF NFkB block -37.2, HIF-2a inh -253.8, Mdm2 MdmX PPI 45.7, ABHD5-PLIN5 inh 4.0, Peg3 prom inh -137.6 and KKLEB tox -53.6*.
Screening CC1(O)CC2CC1C(C(=O)O)C2C(=O)O (stereo not drawn) returned CF NFkB block -4.3, HIF-2a inh 8.9, ABHD5-PLIN5 inh 3.6, Peg3 prom inh -1.6 and KKLEB tox 9.6.
For CN(C)C(=O)c1cccc(-c2cccc(-c3nc(C(=O)NCc4ccccc4)cc4c3[C@H](CCO)N(S(=O)C(C)(C)C)C4)c2)c1 (stereo partly drawn) the results were CF NFkB block 12.1, HIF-2a inh 9.7, ABHD5-PLIN5 inh 0.5, Peg3 prom inh 3.9 and KKLEB tox -6.3.
Screening CC(=O)Nc1ccc(-c2ccnc3c2CC(C)(C(=O)Nc2cccc(OC(F)(F)F)c2)O3)cc1 (stereo not drawn) returned CF NFkB block -16.2, HIF-2a inh 3.0, ABHD5-PLIN5 inh 3.1, Peg3 prom inh 7.9 and KKLEB tox 0.8.
For C=C(CCO)C1=CCN(S(=O)C(C)(C)C)[C@H]1CCO (stereo partly drawn) the results were CF NFkB block -19.1, HIF-2a inh 8.0, ABHD5-PLIN5 inh 2.1, Peg3 prom inh -5.0 and KKLEB tox 5.7.
For Cc1nc2c(o1)C(=O)c1ccccc1C2=Nc1ccccc1 the results were CF NFkB block 88.6*, HIF-2a inh 8.0, ABHD5-PLIN5 inh -8.4, Peg3 prom inh 103.8* and KKLEB tox -84.3*.
Screening CCC(C)NC(=O)N[C@@H](Cc1ccccc1)C(=O)O (stereo partly drawn) returned CF NFkB block 12.6, HIF-2a inh 10.6, Mdm2 MdmX PPI -20.8, ABHD5-PLIN5 inh 1.9, Peg3 prom inh 1.6 and KKLEB tox -85.3*.
Screening COc1ccc(C(=O)NC(Cc2c[nH]c3ccccc23)C(=O)O)cc1 (stereo not drawn) returned CF NFkB block -20.4, HIF-2a inh 18.4, Mdm2 MdmX PPI -18.2, ABHD5-PLIN5 inh 6.3, Peg3 prom inh 4.7 and KKLEB tox -18.3.

Compound activity as filed in PubChem BioAssay.
